The whole screen tested about 50,000 compounds, of which about 800 (1.6%) showed an effect of 50% or more. The sample as a whole holds a higher share of strong results than the screen did.
The compounds below were run against Bcl-2-like protein 10 (Homo sapiens) (UniProt Q9HD36) (assay: Phenotype converters, Bcl-B/TR3 peptide binding displacement, primary biochemical FP (AID 1240;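 further: 0% = Bcl-B with tracer peptide and DMSO and 100% = tracer peptide lacking Bcl-B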)). Conditions: GST-Bcl-B / FITC-TR3 peptide fluorescence polarization; stronger effect = higher value; compound at 3.75 mg/L.
Bcl-2-like protein 10 (Homo sapiens), sequence (Q9HD36 whole entry, looked up): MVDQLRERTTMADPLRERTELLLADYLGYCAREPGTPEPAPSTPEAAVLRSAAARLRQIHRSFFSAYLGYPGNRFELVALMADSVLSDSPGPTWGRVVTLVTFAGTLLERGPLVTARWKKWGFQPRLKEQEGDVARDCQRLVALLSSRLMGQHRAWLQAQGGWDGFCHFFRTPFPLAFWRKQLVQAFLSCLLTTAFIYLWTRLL
With `COc1cc(/C=C2\SC(N)=NC2=O)cc(Br)c1OC` the displacement was -25.9%.
`COCCCNC(=O)C(=O)Nc1ccccc1F` was tested, and the displacement was -11.9%.
In the case of `CCCC1=NN2C(=N)/C(=C/c3ccc(-c4ccccc4C(=O)OC)o3)C(=O)N=C2S1`, the displacement is reported as -37%.
Compound `Cc1ccc(C(=O)Nc2cccc(NC(=O)c3ccco3)c2)cc1C` has a displacement of 60.4%.
For `CCOc1cc(/C=N/NC(=O)c2ccncc2)ccc1OC(=O)c1ccc([N+](=O)[O-])cc1`, the displacement was 6.9%.
`Cc1ccc2c(c1)C1C=CCC1C(c1ccc([N+](=O)[O-])cc1)N2` (centres undefined) gave a displacement of 12.2%.
`Cc1cc(N2C(=O)NC(=O)/C(=C\c3ccc(N4CCCCC4)o3)C2=O)ccc1Br` showed a displacement of 55.5%.
Work on `COc1ccc(/C=C2\C=C(c3ccc(Cl)cc3)OC2=O)cc1C` yielded a displacement of 0.9%.
Work on `O=C(NCc1ccccn1)C(=O)N/N=C/c1ccccc1C(F)(F)F` yielded a displacement of -19.3%.
With `Cc1ccc(-c2nc(N/N=C/c3ccccc3)c3ccccc3n2)cc1` the displacement was 6.7%.
`O=C(N/N=C/c1ccc(O)c(O)c1)c1cccc(F)c1` was tested, and the displacement was -6.6%.
`Cc1cc(/C=C2/NC(=O)NC2=O)c(C)n1-c1cccc(Cl)c1` showed a displacement of 10%.
`COc1ccc(NC(=O)c2ccc(N(Cc3ccc(Cl)cc3)S(C)(=O)=O)cc2)c(OC)c1` gave a displacement of 26.7%.
Work on `COc1cc(/C=C2/SC(=S)N(c3c(C)n(C)n(-c4ccccc4)c3=O)C2=O)c([N+](=O)[O-])cc1OC` yielded a displacement of 61.3%.
For `CCc1ccc(-n2c(C)cc(/C=C3/NC(=O)NC3=O)c2C)cc1`, the displacement was -6.3%.
`C=COCCNC(=O)C(=O)Nc1ccc(F)cc1` gave a displacement of 5%.
For `CCOc1ccc(NC(=O)CC2S/C(=N\N=C(/C)c3cccc(NC(C)=O)c3)NC2=O)cc1` (centres undefined), the displacement was -11%.
`Clc1ccc(Nc2nc(-c3ccncc3)nc3ccccc23)cc1` showed a displacement of 109%.
With `Cc1cc(Nc2ccc3c(c2)n(C)c(=O)n3C)n2c(nc3ccccc32)c1C#N` the displacement was 22.5%.
`COc1cc(/C=C2\SC(=S)N(CC(=O)N3CCCc4ccccc43)C2=O)cc(OC)c1OC` gave a displacement of 91.5%.
In the case of `CCN(CC)c1ccc(N2C(=O)/C(=C/C=C/c3ccccc3)SC2=S)cc1`, the displacement is reported as -4.2%.
With `COc1cc(Br)c(/C=c2/sc3nc4ccccc4n3c2=O)cc1OC` the displacement was 132%.
In the case of `CCOC(=O)c1ccc(NC(=O)CN(c2ccc(Oc3ccccc3)cc2)S(C)(=O)=O)cc1`, the displacement is reported as -2.7%.
Compound `Cc1nc(C)c(/C(O)=C/c2nc3ccccc3[nH]c2=O)s1` has a displacement of 61.6%.
For `CC1CCc2c(sc(NC(=O)/C=C/c3ccccc3)c2C(N)=O)C1` (centres undefined), the displacement was 10.5%.
`CCCCOc1ccc(NC(=O)CSc2nnc(N)s2)cc1` gave a displacement of -16.9%.
`Cc1c(NC(=O)c2cccs2)cccc1-c1nc2ncccc2o1` gave a displacement of 3.8%.
`CC(NC(=O)c1ccc(F)cc1)C1CC1` (centres undefined) showed a displacement of 4.6%.
`O=C1CNC(=O)c2c(ncn2Cc2ccccc2)N1` gave a displacement of -13.2%.
Work on `O=C(CC1Nc2ccccc2NC1=O)Nc1cccc(C(=O)O)c1` (centres undefined) yielded a displacement of -2.4%.
`O=C1NC(=O)N(c2ccccc2)C(=O)/C1=C/c1ccc(N2CCCC2)cc1` gave a displacement of -30.2%.
Work on `COc1ccc(OC)c(NS(=O)(=O)c2cccc([N+](=O)[O-])c2)c1` yielded a displacement of 2.1%.
`O=C1NC(=O)/C(=C/c2cccnc2)S1` gave a displacement of 12%.
Compound `COc1cc(/C=c2\sc3nc4ccccc4n3c2=O)cc(I)c1OCC(=O)O` has a displacement of -4.2%.
With `O=C(Oc1ccc(/C=N/O)cc1)c1ccc(Br)cc1` the displacement was 1.6%.
Work on `O=C(O)CCCN1C(=O)C(=O)/C(=C(\O)c2ccc(Cl)cc2)C1c1ccc(F)cc1` (centres undefined) yielded a displacement of -0.6%.
`C=CCN1C(=O)/C(=C\c2cn(C)c3ccccc23)C(=O)NC1=S` was tested, and the displacement was -18.2%.
`COc1ccc(/C(C)=N/NC(=O)CN(c2ccc(C)cc2)S(=O)(=O)c2ccccc2)cc1OC` was tested, and the displacement was 3.8%.
`CC1(C)CC(=O)C2=C(C1)Nc1ccccc1NC2c1ccc(-c2ccccc2[N+](=O)[O-])o1` (centres undefined) was tested, and the displacement was -15.9%.
`COC(=O)c1sccc1NC(=O)c1cc(-c2ccccc2Cl)nc2ccccc12` showed a displacement of 22.7%.
Work on `COc1cc(/C=C2\NC(=S)NC2=O)ccc1Oc1ccc([N+](=O)[O-])cn1` yielded a displacement of 8.2%.
`O=C(COc1ccc([N+](=O)[O-])cc1)Nc1ccccn1` was tested, and the displacement was -10.4%.
For `COc1cc(/C=C2/C=C(c3ccccc3)OC2=O)ccc1C`, the displacement was -4.5%.
With `CCN1C(=O)c2cccc3c(NC(=O)c4ccc(S(=O)(=O)N5CCOCC5)cc4)ccc1c23` the displacement was 8.7%.
`COC(=O)c1ccc(C(=O)OC)c(NC(=O)COc2ccccc2[N+](=O)[O-])c1` was tested, and the displacement was 66.9%.
`O=c1oc2ccccc2cc1-c1nn(-c2ccccc2)cc1/C=N/O` showed a displacement of 53%.
`c1cc2c(cc1NC1CCCCC1)OCO2` showed a displacement of 130%.
`COc1cc(/C=C2/SC(=S)N(CC(=O)O)C2=O)ccc1OCc1ccccc1` was tested, and the displacement was 1.7%.
In the case of `Cc1cc(C)nc(SCC(=O)N(c2ccccc2)c2ccccc2)n1`, the displacement is reported as -6.6%.
For `O=C(NCCCc1ccccc1)C(F)(F)F`, the displacement was 85.1%.
`CCOC(=O)C1=C(O)/C(=C/c2ccc(O)c(OCC)c2)SC1=Nc1ccc([N+](=O)[O-])cc1` showed a displacement of -5.5%.
In the case of `C/C(NCc1ccccc1)=C(\C#N)C(=O)NCc1ccccc1`, the displacement is reported as -2.4%.
`O=C(N1CCCCC1)C12CC3CCC(CC(C3)C1)C2` gave a displacement of 6.3%.
`CC(=O)Oc1ccc(/C=C2\C=C(c3ccc(C)cc3)OC2=O)cc1` was tested, and the displacement was 34.5%.
For `OC(CNCc1ccccc1)(c1ccccc1)c1ccc(Cl)cc1` (centres undefined), the displacement was -9.4%.
With `COc1cccc(/C=N/NC(=O)c2cc(C)[nH]n2)c1OC` the displacement was -9%.
With `CCC1=NN2C(=N)/C(=C/c3ccc(-c4ccc(Cl)cc4)o3)C(=O)N=C2S1` the displacement was 66.7%.
With `CCOC(=O)C1=C(C)N=c2s/c(=C\c3cccs3)c(=O)n2C1c1cccc(OC)c1` (centres undefined) the displacement was 12.9%.
Work on `CC1(C)Nc2ccccc2N(Cc2ccc(Cl)c(Cl)c2)C1=O` yielded a displacement of -7.9%.
`Brc1ccc(CN2CCN(C3CCN(Cc4ccccc4)CC3)CC2)cc1` showed a displacement of -15.5%.
In the case of `O=C(Nc1c(C(=O)N2CCC(Cc3ccccc3)CC2)cnn1-c1ccccc1)c1ccccc1F`, the displacement is reported as 88.9%.
Work on `O=C1NC(=O)N(c2ccccc2)C(=O)/C1=C\c1ccc(-c2ccc(F)cc2)o1` yielded a displacement of 137%.
Work on `CC1CCCN(Cc2c(O)ccc3cc(-c4nc5ccccc5[nH]4)c(=O)oc23)C1` (centres undefined) yielded a displacement of 106%.
`Oc1ccccc1/C=N/Nc1nc2ccccc2s1` was tested, and the displacement was 0.6%.
For `CCOc1cc(/C=C2\SC(=S)N(CC(C)C)C2=O)ccc1O`, the displacement was 15.9%.
Compound `Fc1cc(F)c(F)c(SCCc2ccncc2)c1F` has a displacement of 5.9%.
`O=c1c2ccccc2nc(/C=C/c2cccc([N+](=O)[O-])c2)n1Cc1ccccc1` showed a displacement of 12.9%.
For `CCOC(=O)C(C(=O)OCC)=C1Sc2ccccc2N1C`, the displacement was 13.4%.
`O=C(Nc1ccccc1)c1ccccc1N=Cc1ccc(C=Nc2ccccc2C(=O)Nc2ccccc2)cc1` showed a displacement of 121%.
